Screening data: PubChem, National Center for Advancing Translational Sciences (NCATS)
Peg3 imprint: genomic imprint erasure induction. mouse ES Peg3-LacZ reporter, beta-gal luminescence, 40 h. Potency, µM (top dose mostly 60.7 µM), for the others: at the highest dose activity change, positive = activation, actives largely listed as activators. 110,000 compounds, 0.02% hits
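Gelatin-coated wells received 300 freshly trypsinized female ES cells with a Peg3LacZ-Neo reporter on the maternal allele, then incubated 40 hours at 37C. BetaGlo was added for 5 minutes at room temperature before a single luminescence read.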
IkB sig inh: inhibitors of IkB signaling in ABC-DLBCL cells. ABC-DLBCL IkBa-CBG/CBR dual luciferase ratio, 4 h; response scale: scaled: untreated 0%, proteasome inhibitor 100%. 110,000 compounds, 0.04% hits. Potency, µM (top dose mostly 57.1 µM), without a hit: at the top dose IkBa stabilization activation; active = well fitted curve in the direction sought with a large enough effect in the signal ratio, not every such curve was filed as active; inconclusive = small, poorly fitted or top-dose-only effect, or a change in a side signal; the % refers to the signal ratio;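 also: the direction sought is a rising ratio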
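Curves were fitted separately to fusion (green), unfused (red) and ratio luminescence, then classed by r2, magnitude and activity. Cells: OCI-Ly3, 4 h compound plus doxycycline at 37C; 10 uM MG-132 defined full response.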
HEK293 cAMP cs: raises cAMP in parental HEK293 cells, TSHR agonist counter-screen. AID 938. parental HEK293 CNG cAMP sensor, membrane potential fluorescence. Potency, µM (highest dose often 57.1 µM), for inactives: at the top dose activation, actives largely listed as activators. 73,000 compounds, 2.5% hits; also: % of control where 0% means no effect; nearly all actives have a fitted effect of over 55% in size
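Parental HEK 293 cells stably expressing a cAMP-gated CNG channel were loaded with membrane potential dye containing 100 uM RO 20-1724 for 60 min. Compound added for 30 min; depolarization read as fluorescence intensity at 590 nm.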
p53ts 32C tox: kills p53ts cells at the permissive temperature | AID 924 | 130,000 compounds, 0.93% hits | Potency, µM (highest dose often 46.1 µM), for inactives: at the highest dose activity change, negative = cytotoxicity, most hits filed as cytotoxic | H1299-p53A138V at 32C, ATP luminescence viability, 24 h;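 also: 0% = DMSO and -100% = full killing by reference compound; nearly all actives have a fitted effect of over 55% in size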
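ATP-content luminescence (ATPlite) read-out after 24 h compound exposure at 32C in H1299-p53A138V cells (600/well). Tested up to 46 uM. Normalized to DMSO (0%) and 100 uM tamoxifen (100% killing); Hill-fit AC50.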
p53ts 39C tox: kills p53ts cells at the nonpermissive temperature; H1299-p53A138V viability at 39C, ATP luminescence, 24 h; Potency, µM (top dose mostly 46.1 µM), for inactives: at the highest dose activity change, negative = cell killing, hits mostly cytotoxic; 130,000 compounds, 1.5% hits; AID 902; also: % is scaled to controls: 0 for no effect and ±100 for the full control effect; nearly all actives have a fitted effect of over 55% in size
TSHR ag: TSH receptor (human) agonism; Potency, µM (series often up to 57.1 µM), without a hit: top-dose activation, hits mostly activators; HEK293-CNG-TSHR cells (CNG channel as cAMP sensor), membrane potential dye, cAMP; 73,000 compounds, 0.48% hits; active = well fitted activation curve with a large enough effect in the main read-out, with a control signal flat, not every such curve was filed as active; inconclusive = small, poorly fitted or top-dose-only effect, or a change in a side signal; inactive = no such curve, though single readings can be large or run the other way; % of control where 0% means no effect;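 also: the control signal comes from parental cells without the receptor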
Target sequence (P16473 whole entry, looked up): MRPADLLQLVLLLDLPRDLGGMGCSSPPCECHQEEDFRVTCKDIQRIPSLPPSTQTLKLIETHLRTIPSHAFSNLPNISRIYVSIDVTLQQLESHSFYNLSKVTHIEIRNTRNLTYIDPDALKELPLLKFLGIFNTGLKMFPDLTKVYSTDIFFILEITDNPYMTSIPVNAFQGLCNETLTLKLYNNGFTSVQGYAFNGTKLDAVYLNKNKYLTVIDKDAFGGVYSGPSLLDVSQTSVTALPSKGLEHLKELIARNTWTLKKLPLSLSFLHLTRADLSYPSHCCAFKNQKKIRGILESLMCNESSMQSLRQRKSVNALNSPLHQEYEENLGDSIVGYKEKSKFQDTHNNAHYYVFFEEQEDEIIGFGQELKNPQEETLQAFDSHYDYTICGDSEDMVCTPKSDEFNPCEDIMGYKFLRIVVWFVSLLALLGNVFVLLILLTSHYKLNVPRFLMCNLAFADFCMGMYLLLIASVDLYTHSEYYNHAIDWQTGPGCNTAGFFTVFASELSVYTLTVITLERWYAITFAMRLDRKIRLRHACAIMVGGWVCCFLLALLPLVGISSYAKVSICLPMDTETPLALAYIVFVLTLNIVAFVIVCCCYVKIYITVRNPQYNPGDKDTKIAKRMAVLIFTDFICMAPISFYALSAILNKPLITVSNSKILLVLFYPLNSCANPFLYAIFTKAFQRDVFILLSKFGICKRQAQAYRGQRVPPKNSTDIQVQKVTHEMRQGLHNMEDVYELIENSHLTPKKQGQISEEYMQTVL
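HEK 293 cells stably expressing TSHR and a modified CNG channel, with CNG-only parental cells as counterscreen, were preloaded 60 min at room temperature with membrane potential dye containing 100 uM RO 20-1724. Compound exposure was 30 min, and depolarization was read as fluorescence at 590 nm.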
Starred values were filed as active, the others as inactive; ? = inconclusive; . = not tested or not shown; [ ] = remark or other dose. Only some compounds are listed: those with a hit (about 3.1% of all), similar ones and a draw of the others. Unless noted, calls follow the shape of the dose curve; as a rule, active = well fitted curve in the direction sought with a large enough effect; inconclusive = small, poorly fitted or top-dose-only effect, or another doubt; inactive = no such curve, though single readings can be large; an effect the other way counts as inactive or inconclusive. Potency is read from the fitted curve at half-maximal effect.

SMILES	Peg3 imprint	IkB sig inh	HEK293 cAMP cs	p53ts 32C tox	p53ts 39C tox	TSHR ag
Cc1ccc2c(c1)c1c(c(=O)n(Cc3ccccc3)c(=O)n1Cc1ccccc1F)n2C	-6%[10.9 µM]	0%	.	10%	-21%	.
CC(C)CC(=O)NCC1(N(C)C)CCCCC1	-6%[10.9 µM]	-1%	.	-8%	17%	.
Cc1ccc(CN(Cc2cc3cc(C)ccc3[nH]c2=O)C(=O)N2CCOCC2)cc1	11%	0%	17%	-4%	9%	16%
CC(C)(C)NC(=O)NC(=O)COc1ccccc1C#N	-69%	?	4%	13µM*	13µM*	-3%
Fc1ccc(-c2nnc(NC3=NCCCCC3)o2)cc1	-92%	?	-2%	4µM*	4µM*	-7%
Cc1ccc(C)c(N2CCN(C(=O)c3cc4ccc5cccnc5c4[nH]3)CC2)c1	-7%[10.9 µM]	1%	.	-4%	1%	.
C/C(=N/Nc1ccc2ccccc2n1)c1ccccc1O	-56%[10.9 µM]	?	-8%[11.4 µM]	3.2µM*	2.5µM*	-12%[11.4 µM]
Clc1ccc([C@@H](c2ccccc2Cl)C(Cl)Cl)cc1	.	18%	12%	.	.	20µM*
CCOc1ccc(/C=C/c2nc3ccccc3n2S(=O)(=O)c2cccc(Cl)c2)cc1	23%[10.9 µM]	?	.	13µM*	10µM*	.
Nc1nc(-c2ccccc2)c(-c2ccccc2)c(-c2nc(N)nc(-c3ccccc3)c2-c2ccccc2)n1	-9%[10.9 µM]	1%[11.4 µM]	12%[11.4 µM]	0%[9.22 µM]	3%[9.22 µM]	6%[11.4 µM]
CCc1nn(CC(=O)NCc2ccccc2)c(=O)c2cccn12	-16%[10.9 µM]	-2%	.	-24%	20µM*	.
CCCN(CCC)C(=O)Cn1c(=O)n(-c2ccc(C)cc2)c(=O)c2ccc(C(=O)NCc3ccccc3Cl)cc21	-1%[10.9 µM]	?	.	4%	5%	.
Cc1noc2ncnc(N3CCN(c4ccccc4F)CC3)c12	-18%[10.9 µM]	-3%	.	-8%	17%	.
CCCCCCC1C(C#N)=C(N)OC2=C1C(=O)CCC2 (stereo not drawn)	-15%	6%	6%	13µM*	16µM*	17%
Cc1ccc(SCc2nc(-c3ccccn3)no2)cc1	-26%	3%	11%	-11%	-6%	13%
CCCCNC(=O)CN1C(=O)C(CC)Oc2ccc(Cl)cc21 (stereo not drawn)	-12%	0%	10µM*	-8%	-3%	?
C=CC(=O)OCCOCCOC(=O)C=C	-27%	?	23%	-1%[1.84 µM]	32µM*	?
COc1ccc(-c2nnc(NC(=O)c3ccc(S(=O)(=O)N4CCc5ccccc5C4)cc3)o2)cc1	-7%	?	6%	-18%	?	-6%
CCOc1cccc2c1OC(c1cc(OC)c(OC)c(OC)c1)N1N=C(c3ccc(C)o3)CC21 (stereo not drawn)	.	.	.	11µM*	?	.
COC(=O)c1ccccc1NC(=O)c1cn2c3c(ccc(Cl)c3c1=O)OC(C)C2 (stereo not drawn)	.	.	.	-6%	.	.
C=CCc1c(C)nc2nc(SCC(=O)Nc3ccc(C)c(C)c3)nn2c1C	-15%[10.9 µM]	?	.	-12%	13µM*	.
CCN(CC)S(=O)(=O)c1cccc(-c2nnc(SCC#N)n2Cc2ccccc2)c1	-17%	1%	?	4%	-3%	?
O=C1c2ccc(O)c(O)c2C(=O)c2c(O)ccc(O)c21	-18%	.	.	?	5µM*	.
CCCn1c(NC(=O)c2ccc(C)cc2)nc2ccccc21	-4%	0%	25µM*	-12%	-7%	?
CCCCCCNC(=O)c1cc(-c2ccco2)nc2ccccc12	.	.	.	-17%	2%	.
SMILES	Peg3 imprint	IkB sig inh	HEK293 cAMP cs	p53ts 32C tox	p53ts 39C tox	TSHR ag
COc1cccc(-c2nc(CS(=O)(=O)CC(=O)Nc3cc(F)ccc3F)c(C)o2)c1	11%[10.9 µM]	-2%	.	-3%	-10%	.
COc1ccc(NC(=O)C2CCN(c3nc(C)nc4c3CCC4)CC2)cc1	-13%	?	32µM*	18%	11%	?
CC(C)C[C@@H](CC(=O)N[C@@H](CCC(=O)O)CC(=O)O)NC(=O)[C@@H]1CNCC[C@H]1NC(=O)C[C@H](CCCN)NC(=O)C[C@H](CO)NC(=O)[C@@H]1CNCC[C@H]1N	.	2%	?	.	.	?
Cc1ccc(NC(=O)c2ccc(NC(=O)N3CCSc4ncccc43)cc2)c(C)c1	-11%[10.9 µM]	3%	.	-2%	-20%	.
Cc1ccccc1-c1nc(CN2CCC(C(=O)N3CCC(C(N)=O)CC3)CC2)c(C)o1	-11%	-2%	-8%[11.4 µM]	5%	14%	-2%
Clc1ccccc1C(Nc1ncccn1)Nc1ncccn1	-10%[10.9 µM]	1%[11.4 µM]	-1%[11.4 µM]	11%[9.22 µM]	12%[9.22 µM]	-1%[11.4 µM]
O=C(O)[C@H](Cc1cc(I)c(O)c(I)c1)C1CCCCC1	-7%[10.9 µM]	1%[11.4 µM]	3%[11.4 µM]	3%[9.22 µM]	-9%[9.22 µM]	6%[11.4 µM]
Cc1cccc(CCNC(=O)c2ccc3c(c2)nc2n3CCOC2)c1	-3%[10.9 µM]	-1%	.	?	13µM*	.
COc1ccc(NC(=O)c2ccc3c(=O)n4nc(Nc5ccccc5C)sc4nc3c2)cc1Cl	25%[10.9 µM]	?	.	10µM*	7.9µM*	.
O=C(c1ccco1)c1cn(CC(=O)N2CCCc3ccccc32)c2ccccc12	-16%	1%	25µM*	22%	9%	?
CNc1nc(-c2ccc(N(C)C)cc2)nc2ccccc12	-39%	-7%[11.4 µM]	-72%	13µM*	10µM*	?
COc1ccc(CNC(=O)C(c2ccco2)N(Cc2cccs2)C(=O)Cc2cccs2)cc1 (stereo not drawn)	-9%	0%	20µM*	6%	-16%	?
COc1ccc(-n2nc(C(=O)N(C)c3cccc(C(F)(F)F)c3)c3c4ccccc4n(C)c3c2=O)cc1	7%[10.9 µM]	-3%	.	3%	-11%	.
O=C(Nc1ccc(C(F)(F)F)cc1)c1cc(S(=O)(=O)NC2CCCCC2)ccc1F	-14%[10.9 µM]	?	.	22%	10µM*	.
CCCC[C@@H]1C[C@H]1C(NC(=O)c1ccccc1)c1ccc(C(F)(F)F)cc1 (stereo partly drawn)	-15%	.	3.2µM*	4%	14%	?
CCCn1c(NC(=O)c2cccc(S(=O)(=O)N3CCCC3)c2)nc2ccccc21	-36%	?	16µM*	-24%	28%	?
CN1CCN(S(=O)(=O)c2ccc(N)cc2)CC1	-3%	2%	19%	2%	12%	-4%
CCOc1ccc(-c2nnc(SCC(=O)NC3CCCC3)nc2-c2ccc(OCC)c(OC)c2)cc1OC	4%[10.9 µM]	-1%	.	13%	-15%	.
O=C(N/N=C/c1ccc(O)cc1O)c1cc(-c2ccccc2)n[nH]1	.	.	-1%	-16%	10µM*	3%
COc1cc(-c2nc3ccc(C)cn3c2Nc2ccc(Cl)cc2)ccc1O	5%[10.9 µM]	?	.	-14%	16µM*	.
